USP10 block – human USP10 deubiquitinase inhibition | Q14694 | purified USP10, Ub-rhodamine fluorescence, 60 min | inhibition, % at 20 µM | hit rate 1.1% among 47,000 | AID 1645856
USP7 block – blocks human USP7 ubiquitin-rhodamine cleavage. purified USP7, Ub-rhodamine cleavage fluorescence. hit rate 0.3% among 47,000. Q93009. inhibition, % at 20 µM
Target sequence (Q93009 whole entry, looked up): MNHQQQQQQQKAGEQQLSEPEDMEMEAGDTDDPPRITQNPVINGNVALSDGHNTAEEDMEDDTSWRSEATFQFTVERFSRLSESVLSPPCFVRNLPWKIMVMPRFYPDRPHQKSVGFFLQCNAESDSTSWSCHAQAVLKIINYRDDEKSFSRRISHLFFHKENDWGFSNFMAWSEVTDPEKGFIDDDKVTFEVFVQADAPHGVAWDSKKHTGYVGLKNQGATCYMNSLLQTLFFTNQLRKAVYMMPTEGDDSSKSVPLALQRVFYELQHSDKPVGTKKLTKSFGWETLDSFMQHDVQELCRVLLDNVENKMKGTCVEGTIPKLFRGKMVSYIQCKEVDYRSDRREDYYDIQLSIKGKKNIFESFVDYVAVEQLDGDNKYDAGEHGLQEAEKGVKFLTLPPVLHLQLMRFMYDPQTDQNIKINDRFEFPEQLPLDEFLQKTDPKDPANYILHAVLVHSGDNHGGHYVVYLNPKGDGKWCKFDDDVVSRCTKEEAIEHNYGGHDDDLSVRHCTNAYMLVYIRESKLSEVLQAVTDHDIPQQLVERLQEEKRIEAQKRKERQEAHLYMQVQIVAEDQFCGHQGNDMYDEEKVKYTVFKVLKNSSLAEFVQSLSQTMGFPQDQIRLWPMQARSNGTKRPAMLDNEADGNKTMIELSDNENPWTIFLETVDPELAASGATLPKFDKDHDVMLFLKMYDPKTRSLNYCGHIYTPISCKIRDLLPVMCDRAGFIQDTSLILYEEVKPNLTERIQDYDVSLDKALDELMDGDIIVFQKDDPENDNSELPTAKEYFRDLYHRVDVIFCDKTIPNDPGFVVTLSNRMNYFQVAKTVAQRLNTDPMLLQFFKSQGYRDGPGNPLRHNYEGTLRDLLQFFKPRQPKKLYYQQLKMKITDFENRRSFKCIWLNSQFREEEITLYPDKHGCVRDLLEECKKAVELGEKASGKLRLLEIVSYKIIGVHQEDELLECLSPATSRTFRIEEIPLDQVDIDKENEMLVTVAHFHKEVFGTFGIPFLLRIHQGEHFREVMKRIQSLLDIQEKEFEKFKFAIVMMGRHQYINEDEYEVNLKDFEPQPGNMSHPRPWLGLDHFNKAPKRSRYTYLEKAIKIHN
UCHL1 inh – blocks human UCHL1 ubiquitin-rhodamine cleavage; P09936; purified UCHL1, Ub-rhodamine cleavage fluorescence; inhibition, % at 20 µM; hit rate 0.2% among 47,000
* marks the source's active call; other numbers are inactive results; · = no result given. The list is not random: actives were taken first. Their share in the collection is about 1.2%. Cut-off read from the data, not from the text of the source: active = inhibition above about 30%; inactive = the rest.

SMILES	USP10 block	USP7 block	UCHL1 inh
O=C(Nc1ccc(Oc2ccccc2)cc1)c1c(F)cccc1Cl	7.6	2.8	5.1
Cc1ccc(-c2cc(-c3ccc(F)cc3)[nH]c(=O)c2C#N)cc1	18.7	9.1	1.3
CCOc1cc2[nH]c(=O)n(Cc3cccnc3)c(=O)c2cc1OCC	1.9	3.5	3.5
CC(C)=CCC/C(C)=C/CC/C(C)=C/Cc1c(C)[nH]c2ccccc2c1=O	2.0	6.0	0.9
Cc1cccc(C(=O)N2CCC(C(=O)c3ccc4c(c3)OCCO4)CC2)c1	-2.2	-10.0	1.4
CC1(c2ccco2)NC(=O)N(CC(=O)Nc2ccc(N3CCCCCC3)cc2)C1=O (stereo unspecified)	3.4	8.8	4.7
COc1cc(NC(=O)c2csc(-c3ccc(C)n3C)n2)cc(OC)c1	1.7	8.5	8.4
COc1ccc2[nH]cc(C(=O)c3ccc(F)cc3)c(=O)c2c1	0.9	3.9	-1.7
Cc1nc(CNC(=O)c2ccc(-c3noc(C4CC4)n3)cc2)no1	0.1	-0.1	-0.2
O=C(Nc1ccccc1F)c1nc(-c2cn(-c3ccc(F)cc3)nn2)no1	25.5	-13.0	11.1
COC(=O)c1ccc(N2CCN(C(C)=O)CC2)c(NC(=O)c2ccc(OCc3ccccc3)cc2)c1	4.3	7.9	9.8
Cc1ccc(NC(=O)c2nnn(-c3cccc(F)c3)c2C)cc1	6.5	1.0	-3.7
CC(C)=CCC/C(C)=C/Cc1c(O)cc2c(c1O)C(=O)OC2	64.5*	87.9*	83.1*
Cc1nc2c(C)cccn2c(=O)c1Cc1nnc(SCC(=O)Nc2ccccc2)n1C	0.5	0.1	-1.2
COC(=O)c1ccc(N2CCN(C(C)=O)CC2)c(NC(=O)COc2ccc([N+](=O)[O-])cc2)c1	42.6*	11.9	4.8
Cc1cc(=O)sc2c1c(C)nn2-c1ccccc1	1.7	-124.7	0.0
CC(C)Cc1ccc(-c2cc(-c3ccc(C(F)(F)F)cc3)c(C#N)c(=O)[nH]2)cc1	63.6*	35.1*	-2.0
COc1ccc(NC(=O)Cn2c(=O)n(Cc3ccco3)c(=O)c3ccc(C(=O)NC4CCCC4)cc32)cc1	49.0*	13.3	0.7
O=C1NC(=N/N=C/c2ccccc2)SC1Cc1cc(C(F)(F)F)ccc1Cl (stereo unspecified)	46.6*	13.3	1.4
COc1cccc(C(=O)Nc2nc(-c3ccco3)c(-c3ccco3)s2)c1	-7.6	49.6*	51.6*
O=C(COC(=O)c1cc2c(s1)CCC2)c1ccc2[nH]c(=O)[nH]c2c1	4.3	-21.7	7.5
COc1ccccc1NC(=O)c1nc(-c2cn(-c3cccc(F)c3)nn2)no1	42.2*	14.0	12.4
CCc1ccc(C(=O)N2CCc3c(c(-c4nc(C5CC5)no4)nn3C)C2)cc1	-1.7	-12.0	-2.4
COc1ccc(CCC(=O)Nc2nnc(C3CC(=O)N(c4ccccc4)C3)s2)cc1 (stereo unspecified)	34.0*	4.6	0.9
Cc1nn(-c2ccccc2)c2c1N=C1C(Cl)=CC(Cl)=CN1C21C(=O)Nc2ccccc21 (stereo unspecified)	3.5	65.3*	14.9
SMILES	USP10 block	USP7 block	UCHL1 inh
COc1ccc(NC(=O)Cn2c(=O)n(CCC(=O)NC3CCCC3)c(=O)c3ccccc32)cc1Cl	0.2	-1.7	0.8
O=C(Nc1cccc(N2CCn3c(nc4ccccc43)C2)c1)c1cccc(Br)c1	-2.5	-3.4	-4.1
CCCCCCCCCCCC1=C(O)C(=O)C=C(O)C1=O	79.9*	49.6*	7.5
COc1ccccc1NC(=O)Nc1ccc(NC(=O)c2ccccc2O)cc1	14.8	8.9	-0.3
COc1ccccc1CNC(=O)C1CCCN(S(=O)(=O)Cc2ccccc2Cl)C1 (stereo unspecified)	9.4	0.4	1.9
Cc1nn(-c2cccc(C(F)(F)F)c2)c2c1C(c1ccccc1)N1C=C(Cl)C=C(Cl)C1=N2 (stereo unspecified)	0.2	3.3	-0.6
CCOc1ccc(NC(=O)COC(=O)c2oc3ccc(OCC)cc3c2C)cc1	-1.9	-5.9	-5.3
O=C(O)c1ccccc1C(=O)Nc1ccc(SC(C(=O)Nc2cccc(Cl)c2)c2ccccc2)cc1 (stereo unspecified)	51.9*	0.7	5.3
Cc1cccc(Cl)c1NC(=O)Nc1ccc(NC(=O)c2ccccc2O)cc1	38.8*	9.8	-0.1
Cc1nc(-c2ccccc2F)sc1C(=O)NCc1ccc(S(N)(=O)=O)cc1	0.6	-6.9	-4.4
COc1ccc(-c2nc(C)c(C(=O)NCCc3ccc(S(N)(=O)=O)cc3)s2)cc1	30.3*	-0.5	-1.2
Cc1ccccc1NC(=O)Cc1nnc2c(-c3nc(C4CC4)no3)cccn12	-3.3	0.7	-2.1
COC[C@H]1C[C@@H]2CN(C(=O)CN)C(C)[C@H]1N2Cc1ccccc1 (stereo partly specified)	-0.1	4.0	0.6
O=C(Nc1ccc(S(=O)(=O)Nc2cc(Cl)cc(Cl)c2)cc1)c1c(F)cccc1Cl	34.3*	11.7	4.4

Source: PubChem BioAssay (Buhrlage Lab, Dana-Farber Cancer Institute and Novartis Institutes for BioMedical Research (Cambridge, Mass))
